Screening results from PubChem BioAssay.
ABHD5 PLIN5 PPI = blocks binding of human ABHD5 to perilipin-5 | AID 602281 | Split G. princeps luciferase complementation, luminescence, 4 h | inhibition, % at 4 µM | actives 0.78% (n = 360,000) | Q00G26+Q8WTS1;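 active = inhibition above the mean inhibition across every tested compound plus 3 SD, cut at about 22% in these data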;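 also: 0% = DMSO only wells and the 100% control is not disclosed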
Peg3 promoter = inhibitors of Peg3 promoter. HeLa PEG-Prom luciferase reporter, luminescence, overnight. inhibition, % at 20 µM. actives 1.7% (n = 360,000);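 active = inhibition of at least 50% at 20 µM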
HIF-2a block = blocks HIF-2a reporter activity | 786-0 RCC cells HIF-2a reporter, luciferase luminescence, overnight | actives 0.72% (n = 360,000) | AID 624352 | inhibition, % at 18.8 µM;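 active = inhibition of the luminescence signal of 40% or more relative to plate controls, in a single-dose primary screen at 18.75 µM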
Mdm2-MdmX inh = inhibitors of human Mdm2/MdmX interaction; AID 485346; actives 3% (n = 330,000); SaOS-2 split-luciferase Mdm2/MdmX complementation, luminescence; inhibition, % at 8 µM; O15151+Q00987;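 active = inhibition of at least 50% at 8 µM in the primary screen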
CF NFkB block = cystic fibrosis NF-kB activation inhibition; actives 0.86% (n = 360,000); KKLEB NF-kB-GFP reporter, PAF-induced, GFP fluorescence overnight; inhibition, % at 5 µM;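 active = at least 50% inhibition at 5 µM, scaled per plate between neutral and stimulator controls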;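 also: PAF is a Pseudomonas aeruginosa culture filtrate used as stimulus; plate controls were PAF-stimulated DMSO wells for no effect and unstimulated DMSO wells for full effect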
KKLEB tox = CF airway cell cytotoxicity counter-screen. KKLEB CF airway cells viability, ATPlite luminescence, overnight; active compounds read low; cells stimulated with P. aeruginosa culture filtrate. activity change (cytotoxicity), % at 5 µM. actives 0.36% (n = 360,000). AID 602141;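 active = corrected activity change at or below -50% at 5 µM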
The depositor's hits bear a star; nt = no result shown. Sampled rows, rich in hits. Any-hit rate of the full collection: about 4.6%.

SMILES | ABHD5 PLIN5 PPI | Peg3 promoter | HIF-2a block | Mdm2-MdmX inh | CF NFkB block | KKLEB tox
COc1ccccc1-n1c(SCC(=O)N2CCCCC2)nc(O)c(Cc2ccccc2)c1=O | -9 | 97* | 2 | -7 | -21 | 10
CCOC(=O)Cn1cncc1-c1ccc([N+](=O)[O-])cc1 | -5 | -120 | -130 | -15 | -5 | -10
CC(=O)Nc1cc(NC(C)=O)cc(C(=O)OC(C)C(=O)Nc2ccc(S(=O)(=O)N3CCCC3)cc2)c1 (stereo not drawn) | 5 | 0 | 19 | 29 | -1 | -6
Clc1nnc(Cl)c2c1ncn2Cc1ccccc1 | 4 | 12 | 17 | 14 | 12 | 5
CCOCCn1ccc2c(OCC(=O)Nc3cc(OC)ccc3OC)cccc2c1=O | 14 | 46 | 0 | 37 | 10 | -8
C=C(C)C(=O)N1CC2(CC(c3cccc(NC(=O)CC(c4ccccc4)c4ccccc4)c3)=NO2)C[C@H]1C(N)=O (stereo partly drawn) | 6 | 29 | -1 | 13 | 27 | -10
O=C(O)Cn1c2c(c3ccccc31)CSc1ccc(Cl)cc1-2 | 23* | 9 | 15 | nt | 6 | 1
O=c1cc(-c2ccccc2Cl)oc2c(NS(=O)(=O)c3cccs3)ccc(O)c12 | 3 | 2 | -12 | 18 | 52* | -15
O=C(NC1CCCCC1)c1ccc(-c2ccccc2F)o1 | 23* | -244 | -156 | -153 | 5 | -16
CCOC(=O)c1c(C)[nH]c(C(=O)COC(=O)c2[nH]c(C)c(C(C)=O)c2C)c1C | 0 | 11 | 13 | 8 | -3 | 7
CCCN(CC(=O)Nc1ccccc1C)C(=O)c1ccc(-c2ccccc2)cc1 | -4 | 4 | -9 | 23 | 16 | -8
O=C(/C=C/c1ccccc1F)c1ccoc1 | 31* | 12 | -1 | 35 | 16 | -1
CC(C)C[C@@]12C(=O)N(c3cccc(F)c3)C(=O)N1[C@H](c1ccc(Br)cc1)[C@@H]1C(=O)N(C(C)(C)C)C(=O)[C@@H]12 | -8 | -7 | -17 | 28 | 25 | -21
CCn1c2ccccc2c2nc3cc(C(=O)O)ccc3nc21 | -7 | -56 | -69 | nt | 24 | -63*
CCOC(=O)C1=C(C)NC(C)=C(C(=O)OCC)C1c1cccc([N+](=O)[O-])c1 | -7 | 15 | 8 | nt | 13 | -3
O=[N+]([O-])c1cc(S(=O)(=O)Oc2ccccc2)ccc1Cl | 4 | 107* | 88* | nt | 88* | -72*
CCOc1ccc(CCNC(=O)COC(=O)CSc2ccc(C)cc2)cc1OCC | 4 | -1 | 9 | 43 | 18 | -6
NC(Cc1ccc(C(F)(F)F)cc1)c1csc(NC(=O)NCCc2ccccc2)n1 (stereo not drawn) | 2 | 109* | 3 | nt | 36 | -32
CCN(CC)c1ccc(NC(=O)Cn2c(C(C)NC(=O)c3ccc(C)cc3)nc3ccccc32)cc1 (stereo not drawn) | 0 | 99* | -46 | nt | -10 | -26
O=C1N/C(=C\c2ccc(O)cc2)C(=O)c2ccccc21 | 34* | 19 | 8 | -1 | 12 | 1
COCCn1c(=N)c(C(=O)NCCc2ccc(OC)cc2)cc2c(=O)n3cccc(C)c3nc21 | -1 | 12 | 5 | 39 | -6 | -3
Cn1c(N=Nc2ccccc2)nc2ccccc21 | -6 | -209 | -25 | -133 | -21 | -53*
COC(=O)[C@H](CCSC)NC(=O)Cn1cc(C)c(=O)[nH]c1=O | -2 | 5 | 2 | nt | -70 | 14
CCC(C)C(NC(=O)CCC(=O)OCC(=O)[C@@]1(O)CCC2[C@@H]3CCC4=CC(=O)C=C[C@]4(C)C3[C@@H](O)C[C@@]21C)C(=O)O (stereo partly drawn) | 5 | 11 | 30 | -4 | 74* | 27
NC(=O)C1CCN(C(=O)C2CCN(C(=O)Nc3ccccc3)CC2)CC1 | 3 | -10 | -6 | -16 | 5 | 8
SMILES | ABHD5 PLIN5 PPI | Peg3 promoter | HIF-2a block | Mdm2-MdmX inh | CF NFkB block | KKLEB tox
CCN(CC(=O)Nc1cc(Cl)ccc1C)C(=O)C1CCN(c2ncnc3sc(C)c(C)c23)CC1 | 10 | 66* | 11 | nt | 42 | -14
CCOc1ccc(N(CC(=O)NC2CCCC2)S(=O)(=O)c2c(C)[nH]c(=O)[nH]c2=O)cc1 | -2 | 72* | 9 | 17 | -28 | 7
CC(C)OC(=O)C(C(=O)C(F)(F)F)c1cc(NS(=O)(=O)c2ccc3ccccc3c2)c2ccccc2c1O (stereo not drawn) | 41* | 35 | 4 | 27 | 37 | -34
O=C(COc1ccc([N+](=O)[O-])cc1)NCc1cccnc1 | -6 | 13 | 3 | -2 | -6 | -1
N/C(=N\O)c1ccc(N2CCN(c3ncccc3C(F)(F)F)CC2)nc1 | -4 | -265 | -235 | -38 | 13 | -2
Cc1ccc(C)c(N2CCN(C(=O)c3ccc4nc(-c5ccco5)c(-c5ccco5)nc4c3)CC2)c1 | 19 | 34 | 15 | 0 | 30 | -22
